Values joined by “and” are separate entries in the source; they are usually repeats but may differ in a detail not shown here. Identical values can stand only once. Some structures have more than one record in an assay (separate samples or runs), and their calls can disagree. Active and inactive are the calls of the source. How the source made its calls: active means hit-call score of the fitted dose curve at least 0.9, where 1 is the maximum; inactive means score below 0.9.

By AC50 is commonly meant the concentration at which the activity in the assay is half-maximal.

The assay in a line: BSK_SAg_Proliferation: Cell Proliferation Assessment in the BioMAP Diversity Plus: SAg Assay (AID 2283095). The settings on record: primary human HUVEC with PBMC. On the procedure: BSK_SAg is a cell-based, multiplexed-readout assay that uses umbilical vein endothelium and peripheral blood mononuclear cells, a human vascular primary cell co-culture, with measurements taken at 24 hours after chemical dosing in a 96-well plate.BSK_SAg_Proliferation is an assay component in the BSK_SAg assay. It measures protein content, a form of viability reporter, as detected with absorbance signals by Sulforhodamine staining technology. Data from the assay component BSK_SAg_Proliferation was analyzed into 1 assay endpoint. This assay endpoint, BSK_SAg_Proliferation, was analyzed with bidirectional fitting relative to DMSO as the negative control and baseline of activity. Using a type of viability reporter, measures of total protein for gain or loss-of-signal activity can be used to understand the viability at the cellular-level. Furthermore, this assay endpoint can be referred to as a secondary readout, because this assay has produced multiple assay endpoints where this one serves a viability function. To generalize the intended target to other relatable targets, this assay endpoint is annotated to the cell cycle intended target family, where the subfamily is proliferation.
The levels of cell surface (or secreted, indicated by the prefix "s") biomarker endpoints were measured by ELISA. Overt cytotoxicity to cells in confluent adherent cultures (all systems other than the BT system) was assessed by measuring total protein levels using sulforhodamine B (SRB) staining in parallel cultures at the time of biomarker measurements, indicated as SRB endpoints. For proliferation assays for adherent cell types, individual cell types are cultured at sub-confluence and relative cell numbers quantified by SRB staining at time points optimized for each system (48 h: 3C and CASM3C systems; 72 h: BT and HDF3CGF systems; 96 h: SAg system). SRB was performed by staining cells with 0.1% SRB after fixation with 10% TCA and reading wells at 560 nm.Viability and proliferation of PBMC (T cells) was quantified by Alamar Blue reduction for the SAg and BT systems. For PBMC viability (referred to as PBMC Cytotoxicity within the assay endpoint names), cells were plated (75,000/well in a 96-well plate) and then chemical samples added for 1 h before addition of activators, SEB and TSST-1 (20 ng/mL final concentration each). Cells were incubated for 90 h. Then, Alamar Blue (20 uL/well) (Invitrogen, Cat DAL1100) was added for 6 h, and the plates were read with a fluorescence microplate reader at 546/580 nm (excitation/emission). For PBMC proliferation, cells were plated and activated as above but incubated for only 16 h prior to addition of Alamar Blue. Plates were read after 6 h.
As for `CCS(=O)(=O)c1cccnc1S(=O)(=O)NC(=O)Nc1nc(OC)cc(OC)n1`, the result was inactive.

Turning to `O=C(O)CCCOc1ccc(Cl)cc1Cl`, the outcome was inactive.

With `COc1nn(CSP(=S)(OC)OC)c(=O)s1`, the result was inactive.

Turning to `C#CCN1C(=O)COc2cc(F)c(N3C(=O)C4=C(CCCC4)C3=O)cc21`, the outcome was inactive.

Take `CCCN(CCOc1c(Cl)cc(Cl)cc1Cl)C(=O)n1ccnc1`: the concentration at half-maximal activity (AC50) is 30.4 µM (active).

For `CCOc1nc(NC)nc(NC(=O)NS(=O)(=O)c2ccccc2C(=O)OC)n1`, the outcome was inactive.

Regarding `CC(C)N(C(=O)COc1nnc(C(F)(F)F)s1)c1ccc(F)cc1`, the AC50 is 15.8 µM (active).

Turning to `CC1(c2ccc(Oc3ccccc3)cc2)OC(=O)N(Nc2ccccc2)C1=O` (stereo not given), the AC50 was 16.9 µM (active).

`CCC(C)(NC(=O)c1cc(Cl)c(C)c(Cl)c1)C(=O)CCl` (stereo not given): the AC50 was 1.92 µM (active).

In the case of `CCC(C)Nc1c([N+](=O)[O-])cc(C(C)(C)C)cc1[N+](=O)[O-]` (stereo not given), the concentration at half-maximal activity (AC50) was 29.6 µM (active).

On to `CC(C)(C)C(O)C(Oc1ccc(Cl)cc1)n1cncn1` (stereo not given), for which the result was inactive and the concentration at half-maximal activity (AC50) was 15 µM (active).

In the case of `Oc1cc(Cl)ccc1Oc1ccc(Cl)cc1Cl`, the concentration at half-maximal activity (AC50) was 8.46 µM (active) and 8.15 µM (active) and 6.76 µM (active).

`CNC(=O)Oc1ccccc1OC(C)C`: the outcome was inactive.

For the compound `Clc1ccccc1-c1nnc(-c2ccccc2Cl)nn1`, the outcome was inactive.

Turning to `COC(=O)c1ccccc1S(=O)(=O)NC(=O)Nc1nc(C)nc(OC)n1`, the result was inactive.

`Cc1[nH]c(=O)n(C(C)(C)C)c(=O)c1Cl`: the AC50 is 16 µM (active).

For `O=C(O)COc1ccc(Cl)cc1Cl`, the outcome was inactive.

`CCOCN(C(=O)CCl)c1c(C)cccc1CC`: the AC50 was 27.1 µM (active).

`COC(=O)c1ccccc1CS(=O)(=O)NC(=O)Nc1nc(OC)cc(OC)n1`: the result was inactive.

For `CCc1ccc(C(=O)NN(C(=O)c2cc(C)cc(C)c2)C(C)(C)C)cc1`, the AC50 was 17.7 µM (active).

Turning to `O=C(NC(=O)c1c(F)cccc1F)Nc1ccc(OC(F)(F)C(F)OC(F)(F)F)c(Cl)c1` (stereo not given), the AC50 is 9.75 µM (active).

Consider `CC1(C)C(C=C(Cl)Cl)C1C(=O)OC(C#N)c1ccc(F)c(Oc2ccccc2)c1` (stereo not given), for which the half-maximal activity concentration (AC50) is 29.9 µM (active).

For the compound `COP(=O)(OC)OC=C(Cl)Cl`, the AC50 was 20 µM (active).

On to `CNC(=O)CSP(=S)(OC)OC`, for which the result was inactive.

On to `O=S1OCC2C(CO1)C1(Cl)C(Cl)=C(Cl)C2(Cl)C1(Cl)Cl` (stereo not given), for which the AC50 is 14.2 µM (active).

As to `N#CN`, the result was inactive.

In the case of `[2H]C1([2H])[n+]2ccccc2-c2cccc[n+]2C1([2H])[2H]`, the outcome was inactive.

Regarding `O=C1c2ccccc2C(=O)N1SC(Cl)(Cl)Cl`, the AC50 is 23.4 µM (active).

As for `CNC(=O)Oc1cccc(N=CN(C)C)c1`, the concentration at half-maximal activity (AC50) is 17.9 µM (active).

Consider `COP(=S)(OC)Oc1ccc([N+](=O)[O-])cc1`, for which the concentration at half-maximal activity (AC50) is 21.9 µM (active).

Regarding `O=C(Nc1ccccc1)Nc1cnns1`, the outcome was inactive.

As to `COc1cc(OC)nc(NC(=O)NS(=O)(=O)c2cc(NC=O)ccc2C(=O)N(C)C)n1`, the outcome was inactive.

With `N#Cc1c(Cl)c(Cl)c(Cl)c(C#N)c1Cl`, the concentration at half-maximal activity (AC50) is 0.197 µM (active).

For the compound `CN1CSC(=S)N(C)C1`, the AC50 was 5.99 µM (active).

In the case of `O=[N+]([O-])c1c(Cl)c(Cl)c(Cl)c(Cl)c1Cl`, the AC50 is 31.2 µM (active).

Turning to `CNC(=O)/C=C(\C)OP(=O)(OC)OC`, the outcome was inactive.

Consider `OCCOc1ccccc1`, for which the outcome was inactive.

As for `COP(=S)(OC)Oc1ccc(SC)c(C)c1`, the result was inactive.

Turning to `CCOC1Oc2ccc(OS(C)(=O)=O)cc2C1(C)C` (stereo not given), the outcome was inactive.

Source of the values: PubChem BioAssay (EPA / NIEHS).
